The subject of assay [1] is Wnt5a (protein binding on small-molecule microarray). The assay is described as follows: small molecules binding Wnt5a protein – biophysical, small-molecule microarray, 635/667 nm fluorescence, primary screen (AID 1142).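 Further: fluorescence read at 667 nm with signal to noise per printed feature.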 As to conditions: 635 nm fluorescence, higher = more signal.
Assay [2] is described as follows: ATP-based viability of Huh7 replicon cells – cell-based, CellTiter-Glo luminescence, basal, 48 h, cytotoxicity control for HCV replication inhibitor project, primary screen (AID 1143).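 Further: Huh7 hepatoma cells carrying a hepatitis C replication reporter with no stimulus; test concentration not given here.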 As to conditions: higher = more signal, called active from +8 up or from −8 down. (A replicon is a self-replicating genome or part of one, used to study replication in cells.)
Assay [3] in a line: Pseudomonas biofilm growth suppression – PAO1 strain, BacTiter-Glo luminescence, LB-PBS, primary screen (AID 1144). As to conditions: P. aeruginosa PAO1 biofilm, 12 h, higher = more signal.
Assay [4] can be described thus: basal CRE-LacZ reporter activity in PC12 – cell-based, unstimulated, primary screen (AID 1145). Conditions: no forskolin, luminescence, 4.5 h, higher = more signal, called active from +8 up or from −8 down.
A short description of assay [5]: forskolin-driven CRE-LacZ activity in PC12 – cell-based, CRE-LacZ reporter, forskolin-stimulated, primary screen (AID 1146).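 Further: PC12 cells with 6xCRE LacZ reporter stimulated by forskolin 10 µM; beta-galactosidase reporter signal reflecting CREB driven transcription.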 Conditions: luminescence, 4.5 h, higher = more signal, called active from +8 up or from −8 down.
For assay [6], the target named is Streptavidin (Streptomyces avidinii) (UniProt P22629). The assay is described as follows: compounds binding control protein streptavidin – biophysical, small-molecule microarray, 635/667 nm fluorescence, artefact control for SMM compound annotation, primary screen (AID 1147).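 Further: signal reflects streptavidin binding to arrayed compounds as a control protein.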 As to conditions: higher = more signal.
Sequence of Streptavidin (Streptomyces avidinii) (P22629 whole entry, looked up): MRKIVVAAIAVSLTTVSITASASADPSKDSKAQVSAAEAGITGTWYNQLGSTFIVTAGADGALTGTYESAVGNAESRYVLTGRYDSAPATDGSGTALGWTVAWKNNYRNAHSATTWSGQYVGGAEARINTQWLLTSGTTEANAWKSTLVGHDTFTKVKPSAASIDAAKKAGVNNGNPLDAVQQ
Assay [7] can be described thus: probe aInhba binding on compound microarray – biochemical, small-molecule microarray, 635/667 nm fluorescence, primary screen (AID 1148).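 Further: score merges 667nm spot fluorescence with signal-to-noise for antibody binding to printed compounds.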 As to conditions: higher = more signal.
The target in assay [8] is Torsin-1A (Homo sapiens) (UniProt O14656). The assay can be described thus: TOR1A wild-type binding on microarray – cell lysate, small-molecule microarray, lysate, 635/667 nm, primary screen (AID 1149). Conditions: COS7 hTOR1A-WT lysate, 635 nm fluorescence, higher = more signal.
Sequence of Torsin-1A (Homo sapiens) (O14656 whole entry, looked up): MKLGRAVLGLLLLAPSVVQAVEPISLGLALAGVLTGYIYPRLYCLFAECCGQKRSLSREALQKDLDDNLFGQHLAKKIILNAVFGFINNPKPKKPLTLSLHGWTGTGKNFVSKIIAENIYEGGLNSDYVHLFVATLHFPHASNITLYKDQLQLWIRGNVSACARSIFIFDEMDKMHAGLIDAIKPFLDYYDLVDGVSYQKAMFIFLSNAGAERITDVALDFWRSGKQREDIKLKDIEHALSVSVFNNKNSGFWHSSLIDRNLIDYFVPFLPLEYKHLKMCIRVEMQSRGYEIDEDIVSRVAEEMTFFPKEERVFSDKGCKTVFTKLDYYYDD
Assay [9] shares this target. The assay is described as follows: torsin A mutant lysate binding on microarrays – cell lysate, small-molecule microarray, COS7 lysate, 635/667 nm fluorescence, primary screen (AID 1150).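 Further: score pools 667 nm emission and signal to noise measuring lysate protein binding.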 As to conditions: COS7 hTOR1A mutant lysate, 635 nm fluorescence, higher = more signal.
The subject of assay [10] is Sonic hedgehog protein (Shh). The assay can be described thus: Sonic hedgehog microarray binding compounds – biochemical, small-molecule microarray, 635/667 nm fluorescence, primary screen (AID 1151).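 Further: Shh protein binding to compounds spotted on small-molecule microarray slides; score combines spot fluorescence intensity with signal-to-noise across triplicate slides.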 Conditions: 635 nm fluorescence, higher = more signal.
Assay [11] is described as follows: optical density shifts of acrAB sulA E. coli – strain DRC41, OD650, 48 h, E. coli filamentation inducer project, primary screen (AID 1152).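 Further: E. coli MC1000 strain DRC41 lacking acrAB efflux pump and sulA.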 Conditions: higher = more signal, called active from +8 up or from −8 down.
Assay [12] in a line: probe aLefty1 binding on compound microarray – biochemical, small-molecule microarray, 635/667 nm fluorescence, primary screen (AID 1153).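 Further: score merges spot fluorescence with signal-to-noise ratio from the scanned slide images.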 Conditions: higher = more signal.
Assay [13] in a line: plasmodial surface anion channel blockers, osmotic lysis – cell-based, P. falciparum Indochina, OD700, 1 h, primary screen (AID 1154). Conditions: P. falciparum Indochina infected RBC osmotic lysis, higher = more signal, called active from +8 up or from −8 down.
A short description of assay [14]: plasmodial surface anion channel blockers, osmotic lysis – cell-based, P. falciparum Indochina, OD700, 2 h, primary screen (AID 1155).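 Further: lysis reports solute entry through the parasite surface anion channel PSAC.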 As to conditions: P. falciparum Indochina infected erythrocytes, higher = more signal, called active from +8 up or from −8 down.
The nature of assay [15]: changes in parasitized red cell lysis, either direction – P. falciparum Indochina, OD700, 3 h, PSAC antagonist project, primary screen (AID 1156). Conditions: P. falciparum-infected erythrocytes, osmotic lysis, higher = more signal, called active from +8 up or from −8 down.
A short description of assay [16]: plasmodial surface anion channel blockers, osmotic lysis – cell-based, P. falciparum Indochina, OD700, 18 h, primary screen (AID 1157). Conditions: P. falciparum Indochina infected erythrocytes, osmotic lysis OD700, 18 h; higher = more signal, called active from +8 up or from −8 down.
The nature of assay [17]: S6 kinase pathway phospho-S6 level changes – cell-based, A549, cytoblot, luminescence, serum-stimulated, primary screen (AID 1158).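 Further: serum-stimulated A549 lung adenocarcinoma cells; signal is phosphorylated S6 detected by cytoblot immunostaining with HRP secondary.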 Conditions: 5 h, higher = more signal.
For assay [18], the target named is NADPH oxidase 2 (Homo sapiens) (UniProt P04839). The assay can be described thus: compounds shifting NOX2 Amplex Red fluorescence – cell-based, HEK293-NOX2, PMA-stimulated, NOX inhibitor project, primary screen (AID 1159). Further: test concentration not given here. As to conditions: 45 min, higher = more signal, called active from +8 up or from −8 down.
Sequence of NADPH oxidase 2 (Homo sapiens) (P04839 whole entry, looked up): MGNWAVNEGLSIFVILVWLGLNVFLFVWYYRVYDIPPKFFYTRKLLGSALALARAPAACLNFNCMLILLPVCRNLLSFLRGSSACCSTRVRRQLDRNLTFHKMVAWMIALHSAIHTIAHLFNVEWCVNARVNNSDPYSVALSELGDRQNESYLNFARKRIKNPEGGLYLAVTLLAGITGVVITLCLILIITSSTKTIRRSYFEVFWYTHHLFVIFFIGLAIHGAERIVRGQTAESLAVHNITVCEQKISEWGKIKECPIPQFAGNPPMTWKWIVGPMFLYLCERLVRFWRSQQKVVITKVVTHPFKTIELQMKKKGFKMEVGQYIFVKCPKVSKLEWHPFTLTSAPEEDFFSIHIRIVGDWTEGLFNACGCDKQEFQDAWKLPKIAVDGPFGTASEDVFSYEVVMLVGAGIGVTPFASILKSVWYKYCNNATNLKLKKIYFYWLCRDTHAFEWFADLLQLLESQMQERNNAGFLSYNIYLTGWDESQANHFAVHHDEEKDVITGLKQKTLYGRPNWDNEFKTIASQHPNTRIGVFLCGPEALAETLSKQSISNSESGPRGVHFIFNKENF
The target of assay [19] is NADPH oxidase 4 (Homo sapiens) (UniProt Q9NPH5). The assay can be described thus: compounds shifting NOX4 Amplex Red fluorescence – cell-based, HEK293-NOX4, tetracycline-induced, NOX inhibitor project, primary screen (AID 1160). As to conditions: HEK293-NOX4, Amplex Red H2O2 fluorescence, 45 min; higher = more signal, called active from +8 up or from −8 down.
Sequence of NADPH oxidase 4 (Homo sapiens) (Q9NPH5 whole entry, looked up): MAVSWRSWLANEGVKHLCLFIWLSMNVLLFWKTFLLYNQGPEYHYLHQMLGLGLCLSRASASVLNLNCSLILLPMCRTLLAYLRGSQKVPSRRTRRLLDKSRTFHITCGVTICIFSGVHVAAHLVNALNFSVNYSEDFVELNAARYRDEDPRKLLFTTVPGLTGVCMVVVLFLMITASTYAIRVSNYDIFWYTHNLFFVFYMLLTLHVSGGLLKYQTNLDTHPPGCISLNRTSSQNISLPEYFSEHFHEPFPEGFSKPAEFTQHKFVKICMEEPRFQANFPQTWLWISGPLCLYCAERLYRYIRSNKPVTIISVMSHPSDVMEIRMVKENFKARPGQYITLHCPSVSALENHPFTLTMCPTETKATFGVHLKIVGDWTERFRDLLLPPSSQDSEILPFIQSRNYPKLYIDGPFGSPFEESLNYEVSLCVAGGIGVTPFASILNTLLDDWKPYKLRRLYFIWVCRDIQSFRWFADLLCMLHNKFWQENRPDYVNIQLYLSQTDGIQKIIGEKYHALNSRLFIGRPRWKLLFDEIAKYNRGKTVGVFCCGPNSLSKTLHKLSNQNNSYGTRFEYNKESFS
Assay [20] concerns the target NADPH oxidase 5 (Homo sapiens) (UniProt Q96PH1). The assay can be described thus: compounds shifting NOX5 Amplex Red fluorescence – cell-based, HEK293-NOX5, NOX inhibitor project, primary screen (AID 1161). As to conditions: HEK293-NOX5, ionomycin, 45 min, higher = more signal.

Results on four compounds are retold here after PubChem BioAssay.

Molecules are shown by their SMILES. Activity calls are given as the source filed them. Unless noted, how the calls were made is not given here.

Sequence of NADPH oxidase 5 (Homo sapiens) (Q96PH1 whole entry, looked up): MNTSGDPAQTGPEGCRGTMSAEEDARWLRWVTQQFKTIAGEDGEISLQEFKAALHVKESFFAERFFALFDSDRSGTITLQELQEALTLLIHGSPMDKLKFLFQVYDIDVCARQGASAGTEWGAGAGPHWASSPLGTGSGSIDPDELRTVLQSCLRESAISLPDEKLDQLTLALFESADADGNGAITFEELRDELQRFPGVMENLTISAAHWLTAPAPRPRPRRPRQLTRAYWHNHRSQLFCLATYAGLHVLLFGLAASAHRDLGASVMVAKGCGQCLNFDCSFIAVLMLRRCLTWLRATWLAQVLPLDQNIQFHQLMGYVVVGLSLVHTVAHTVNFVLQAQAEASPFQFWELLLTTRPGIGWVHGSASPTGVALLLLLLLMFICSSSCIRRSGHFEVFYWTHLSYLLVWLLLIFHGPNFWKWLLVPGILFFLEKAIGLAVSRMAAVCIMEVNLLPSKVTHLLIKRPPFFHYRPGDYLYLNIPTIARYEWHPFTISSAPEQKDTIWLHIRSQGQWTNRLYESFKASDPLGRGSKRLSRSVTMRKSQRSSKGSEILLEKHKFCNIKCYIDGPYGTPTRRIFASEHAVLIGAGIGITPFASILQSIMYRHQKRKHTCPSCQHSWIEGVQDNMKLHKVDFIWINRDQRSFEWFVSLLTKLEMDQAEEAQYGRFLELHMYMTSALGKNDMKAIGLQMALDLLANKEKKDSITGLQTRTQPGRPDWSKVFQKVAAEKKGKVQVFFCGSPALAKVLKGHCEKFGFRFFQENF

Regarding `COC(=O)CC=C[C@@H](C)[C@@H](C=NOC[C@@H](O)COCc1ccco1)OC`, the composite z-score in [1] is -0.302; in [6], 0.457; in [7] it was -0.214; in the assay with Torsin-1A (Homo sapiens) [8], 3.02; with Torsin-1A (Homo sapiens) [9], 2.69; in [10] it was 1.99. For the same compound, the composite z-score in assay [12] was -0.202. Further, the z-score is 0.545 (inactive) in assay [2]; 1.47 (inactive) in assay [3]; -1.05 (inactive) in [4]; -0.252 (inactive) in assay [5]; 0.245 (inactive) in assay [11]; 0.202 (inactive) in assay [13]. Besides, the z-score is 0.322 (inactive) in [14]; -0.0838 (inactive) in assay [15]; 0.145 (inactive) in [16]; 0.564 in assay [17]; -0.499 (inactive) in assay [18]; 0.024 (inactive) in [19]. Also, the z-score in assay [20] worked out at 0.403.

Take `O=C1[C@H]2[C@H]3[C@H](O)[C@H](O)CC(=NO[C@@H]4O[C@H](CO)[C@@H](O)[C@H](O)[C@H]4O)[C@H]3CC[C@H]2C(=O)N1C[C@@H]1CCCO1`: the composite z-score in assay [1] is 0.16; in [6], 0.253; in assay [7] it was -0.159; in the assay with Torsin-1A (Homo sapiens) [8], 0.288; with Torsin-1A (Homo sapiens) [9], 0.952; in [10], -0.167. Also, in assay [12], the composite z-score was -0.0054. Moreover, the z-score in assay [2] was 0.297 (inactive); in assay [3] it was 0.261 (inactive); in assay [4], -0.477 (inactive); in [5] it was -0.105 (inactive); in assay [11] it was 0.819 (inactive); in assay [13], 0.651 (inactive). The z-score in [14] is 0.544 (inactive); in assay [15], 0.0197 (inactive); in [16] it was 0.353 (inactive); in [17], -0.164; in [18], -2.4 (inactive); in [19], 0.513 (inactive). In assay [20], the z-score was 0.488.

Take `CC(C)[C@@H](OCc1ccccc1)[C@H](C)C=NO[C@@H](C)c1cn([C@H](CO)Cc2ccccc2)nn1`: the composite z-score was -0.0307 in assay [1]; -0.0202 in [6]; -0.107 in assay [7]; 0.752 in the assay with Torsin-1A (Homo sapiens) [8]; 0.441 with Torsin-1A (Homo sapiens) [9]; 0.26 in assay [10]. Also, in assay [12], the composite z-score was determined as 0.086. For the same compound, the z-score was -0.927 (inactive) in assay [2]; 0.496 (inactive) in [3]; 0.843 (inactive) in assay [4]; -0.0785 (inactive) in assay [5]; 0.502 (inactive) in [11]; 1.82 (inactive) in [13]. In addition, the z-score in assay [14] was -0.246 (inactive); in assay [15] it was -0.038 (inactive); in assay [16] it was 0.245 (inactive); in assay [17], -0.78; in [18] it was -1.07 (inactive); in assay [19], -0.046 (inactive). In addition, the z-score in [20] is -0.543.

Consider `CON(C)C(=O)c1nnc2c(n1)[nH]c1ccccc12`, for which the composite z-score in [1] is 0.0269; in assay [6] it was 0.153; in assay [7] it was -0.101; in the assay with Torsin-1A (Homo sapiens) [8] it was 0.275; with Torsin-1A (Homo sapiens) [9], 0.333; in assay [10] it was 0.928. In addition, the composite z-score in assay [12] was -0.161. For the same compound, the z-score is 0.569 (inactive) in assay [2]; 0.555 (inactive) in assay [3]; 0.198 (inactive) in [4]; 0.275 (inactive) in [5]; -0.398 (inactive) in [11]; 1.61 (inactive) in [13]. Further, the z-score in [14] is 0.235 (inactive); in [15], -0.322 (inactive); in assay [16] it was 0.0008 (inactive); in assay [17], -0.133; in assay [18], 1.04 (inactive); in [19], 0.103 (inactive). The z-score in assay [20] was found to be 0.836.
